Assay results from PubChem BioAssay.
For part of these data: Potency and affinity values are given separately. Calls of active or inactive are those of the source.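 The calls were made as follows, unless noted: active = calcium signal rise above buffer-control mean plus 5 SD in both duplicates, and also a hit in the primary screen; inactive = the rest.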

Experiments:
[1] = tested on: TRPC4 beta (transient receptor potential cation channel C4), mouse; experiment: TRPC4 cation channel opening, retest – cell-based, Fluo4 calcium, HEK293 TRPC4beta/mu-opioid, duplicates, 10 µM, confirmation (AID 2426;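 active = fluorescence ratio normalized to control raised more than 50% in primary screen plus both repeat runs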); conditions: Fluo4 calcium fluorescence, at 10 µM; stronger effect = higher value
[2] = tested on: transient receptor potential cation channel C4 beta (TRPC4), mouse; experiment: TRPC4 cation channel opening, second retest – cell-based, second round, Fluo4, HEK293 TRPC4beta/mu-opioid, 1 µM, confirmation (AID 2461;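 active = primary screen active and over 50% activation in each of two duplicate runs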); conditions: Fluo4 calcium fluorescence, at 1 µM; stronger effect = higher value
[3] = tested on: TRPC4 (transient receptor potential cation channel C4 beta), mouse; experiment: potentiation of DAMGO EC20 TRPC4 response – cell-based, second round, Fluo-4, HEK293 TRPC4beta/mu-opioid, 1 µM, confirmation (AID 2554;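 active = primary screen hit whose fluorescence ratio, in both repeats, exceeds the weak agonist control mean by 3 SD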); conditions: DAMGO EC20, Fluo-4 calcium flux, at 1 µM; stronger effect = higher value
[4] = tested on: TRPC4 beta (transient receptor potential cation channel C4), mouse; experiment: potentiation of DAMGO EC20 TRPC4 response – cell-based, Fluo-4, HEK293 TRPC4beta/mu-opioid, confirmation (AID 2555;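 active = primary screen hit whose calcium fluorescence ratio, in both repeats, exceeds the weak agonist control mean by 3 SD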); conditions: DAMGO EC20, Fluo-4 calcium flux, at 10 µM; stronger effect = higher value
[5] = molecular target: Short transient receptor potential channel 4 (Mus musculus) (UniProt Q9QUQ5); experiment: blockers of DAMGO-evoked TRPC4 calcium flux – cell-based, Fluo4, HEK293 TRPC4beta/mu-opioid, confirmation (AID 2636;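 active = calcium signal cut by more than 3 SD below the full-agonist control yet still positive, in both repeats and the earlier primary screen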); conditions: at 10 µM; stronger effect = higher value
Chain of Short transient receptor potential channel 4 (Mus musculus) (Q9QUQ5 whole entry, looked up): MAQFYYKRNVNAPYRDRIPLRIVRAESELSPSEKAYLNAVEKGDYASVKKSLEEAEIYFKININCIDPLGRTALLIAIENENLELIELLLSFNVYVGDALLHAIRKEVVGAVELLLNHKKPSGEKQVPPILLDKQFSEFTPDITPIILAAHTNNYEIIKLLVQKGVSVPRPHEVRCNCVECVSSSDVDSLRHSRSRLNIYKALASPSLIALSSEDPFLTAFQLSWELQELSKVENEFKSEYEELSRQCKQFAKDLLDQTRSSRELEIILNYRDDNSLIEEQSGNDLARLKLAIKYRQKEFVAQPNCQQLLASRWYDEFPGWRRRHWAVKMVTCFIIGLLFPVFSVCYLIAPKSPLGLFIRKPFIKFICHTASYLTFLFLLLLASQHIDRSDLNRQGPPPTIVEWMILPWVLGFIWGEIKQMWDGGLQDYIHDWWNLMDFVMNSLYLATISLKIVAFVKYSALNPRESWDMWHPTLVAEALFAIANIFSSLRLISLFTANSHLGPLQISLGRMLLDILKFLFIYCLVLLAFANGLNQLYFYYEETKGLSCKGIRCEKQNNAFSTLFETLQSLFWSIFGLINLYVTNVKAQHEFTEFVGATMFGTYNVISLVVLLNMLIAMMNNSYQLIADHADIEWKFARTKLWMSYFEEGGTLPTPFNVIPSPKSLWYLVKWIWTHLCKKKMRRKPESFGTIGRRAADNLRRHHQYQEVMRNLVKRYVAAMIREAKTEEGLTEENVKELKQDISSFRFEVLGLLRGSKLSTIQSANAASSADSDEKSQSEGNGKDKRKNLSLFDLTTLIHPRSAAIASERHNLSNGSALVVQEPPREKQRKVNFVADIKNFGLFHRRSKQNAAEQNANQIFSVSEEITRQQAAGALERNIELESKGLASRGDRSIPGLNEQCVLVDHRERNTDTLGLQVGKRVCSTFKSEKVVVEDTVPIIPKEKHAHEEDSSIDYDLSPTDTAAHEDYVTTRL

[6] = molecular target: Short transient receptor potential channel 4 (Mus musculus) (UniProt Q9QUQ5); experiment: blockers of DAMGO-evoked TRPC4 calcium flux – cell-based, second round, Fluo4, HEK293 TRPC4beta/mu-opioid, 1 µM, confirmation (AID 2637;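 active = calcium signal ratio cut to more than 3 SD under the fully stimulated control mean yet still positive, in both repeats and the primary screen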;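 as to inhibition: percent of integrated ratio relative to wells lacking test compound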); conditions: at 1 µM; stronger effect = higher value
[7] = molecular target: Short transient receptor potential channel 4 (Mus musculus) (UniProt Q9QUQ5); experiment: calcium entry via TRPC4 opening agents – cell-based, HEK293 TRPC4/mu-opioid, Fluo-4 calcium, dose response (AID 434937;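 active = primary screen activator hit with a dose response curve and TRPC4 channel activation at any tested dose; inactive = no activation, no dose response, or not a primary hit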)
[8] = molecular target: Short transient receptor potential channel 4 (Mus musculus) (UniProt Q9QUQ5); experiment: potentiation of DAMGO-evoked TRPC4 calcium signal – cell-based, HEK293 TRPC4/mu-opioid, Fluo-4 calcium, EC20 DAMGO, dose response (AID 434941;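 active = earlier screen potentiator hit that boosts the TRPC4 ion channel at some dose, with a dose response; inactive = no potentiation, no dose response, or not a prior hit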;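 also: calcium entry triggered by an EC20 dose of DAMGO at the co-expressed mu-opioid receptor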)
[9] = molecular target: Short transient receptor potential channel 6 (Mus musculus) (UniProt Q61143); experiment: TRPC6 blockade by TRPC4 inhibitor hits – cell-based, HEK293, membrane potential dye, duplicate, selectivity assay for TRPC4 inhibitor project, confirmation (AID 434948;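 active = active in primary screen and both duplicates, each dropping signal beyond three positive-control SD with fluorescence still positive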); conditions: HEK293 TRPC6, membrane potential dye fluorescence, at 10 µM, stimulated with maximal-effect acetylcholine; stronger effect = higher value
Chain of Short transient receptor potential channel 6 (Mus musculus) (Q61143 whole entry, looked up): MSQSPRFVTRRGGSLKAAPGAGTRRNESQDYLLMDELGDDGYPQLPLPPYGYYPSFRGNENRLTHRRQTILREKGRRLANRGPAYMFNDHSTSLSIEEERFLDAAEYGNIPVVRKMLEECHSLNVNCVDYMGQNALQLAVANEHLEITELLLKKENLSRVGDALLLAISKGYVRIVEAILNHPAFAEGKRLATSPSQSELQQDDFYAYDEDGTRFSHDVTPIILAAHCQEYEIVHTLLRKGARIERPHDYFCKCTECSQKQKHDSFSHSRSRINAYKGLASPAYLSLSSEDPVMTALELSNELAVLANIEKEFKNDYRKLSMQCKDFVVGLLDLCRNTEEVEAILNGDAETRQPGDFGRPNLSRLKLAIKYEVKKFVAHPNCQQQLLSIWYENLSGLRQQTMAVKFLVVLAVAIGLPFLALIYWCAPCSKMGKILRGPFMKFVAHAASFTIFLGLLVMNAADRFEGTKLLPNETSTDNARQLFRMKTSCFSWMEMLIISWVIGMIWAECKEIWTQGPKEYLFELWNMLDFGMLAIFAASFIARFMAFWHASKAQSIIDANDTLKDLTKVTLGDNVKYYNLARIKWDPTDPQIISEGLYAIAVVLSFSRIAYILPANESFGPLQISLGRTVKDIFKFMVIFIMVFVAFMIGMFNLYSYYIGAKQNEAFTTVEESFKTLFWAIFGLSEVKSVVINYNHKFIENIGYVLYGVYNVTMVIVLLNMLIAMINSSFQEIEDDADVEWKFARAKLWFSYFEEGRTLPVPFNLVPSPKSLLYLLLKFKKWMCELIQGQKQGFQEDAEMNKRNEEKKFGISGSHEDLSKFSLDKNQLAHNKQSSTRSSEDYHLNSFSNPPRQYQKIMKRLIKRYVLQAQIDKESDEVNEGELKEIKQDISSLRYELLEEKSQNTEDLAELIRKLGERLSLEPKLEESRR

[10] = molecular target: Short transient receptor potential channel 6 (Mus musculus) (UniProt Q61143); experiment: TRPC6 opening by TRPC4 activator hits – cell-based, HEK293, membrane potential dye, duplicate, selectivity assay for TRPC4 activator project, confirmation (AID 434950;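 active = membrane potential signal rise above negative control mean plus 3 SD in both duplicates, also active in the earlier TRPC4 screen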); conditions: HEK293 TRPC6, membrane potential fluorescence, at 10 µM; activation: stronger effect = higher value; outcome: activation
[11] = molecular target: Short transient receptor potential channel 6 (Mus musculus) (UniProt Q61143); experiment: positive modulators of mouse TRPC6 channel – HEK293 cells, membrane potential dye, duplicate, selectivity assay for TRPC4 potentiator project, confirmation (AID 434952;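 active = compound raising the membrane signal above positive-control mean plus 3 SD in both repeats, and a primary screen hit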); conditions: HEK293 TRPC6, membrane potential dye fluorescence, at 10 µM, maximal acetylcholine added after compound; stronger effect = higher value
[12] = molecular target: Short transient receptor potential channel 4 (Mus musculus) (UniProt Q9QUQ5); experiment: calcium flux activators in TRPC4/5HT1a cells, counter-screen for TRPC4 activator project, cell-based, second counter screen, HEK293 TRPC4/5HT1a, Fluo-4 (AID 434977); conditions: Fluo-4 calcium flux, at 10 µM; stronger effect = higher value
[13] = serotonin-gated TRPC4 signal block – cell-based, second counter screen, HEK293 TRPC4/5HT1a, Fluo-4, counter-screen for TRPC4 inhibitor project, confirmation (AID 434978;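 active = primary screen active whose calcium signal fell more than 3 SD beyond the full-serotonin control mean in both duplicate plates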;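 as to outcome: serotonin given first at submaximal then at maximal dose after compound preincubation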); conditions: Fluo-4 calcium flux, at 10 µM, serotonin added to trigger calcium flux; stronger effect = higher value
[14] = tested on: TRPC4 (mouse), co-expressed with 5HT1a in HEK293; experiment: enhancement of serotonin-evoked TRPC4 response – cell-based, second counter screen, HEK293 TRPC4/5HT1a, Fluo-4, counter-screen for TRPC4 potentiator project, confirmation (AID 434979;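 active = signal rise over 3 SD above mean of control wells given weak agonist, in both repeats and first screen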); conditions: Fluo-4 calcium flux, at 10 µM, serotonin added at its EC20 dose; stronger effect = higher value
[15] = nonspecific calcium rise without TRPC4 – cell-based, HEK293 mu-opioid receptor line, counter-screen for TRPC4 activator project, confirmation (AID 449723;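 active = hit in primary screen, with calcium signal over 5 SD above buffer well mean in both duplicates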;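 also: counter screen cells carry the mu-opioid receptor alone and lack TRPC4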); conditions: HEK293 mu-opioid cells, Fluo-4 calcium fluorescence, at 10 µM; stronger effect = higher value
[16] = nonspecific potentiation of DAMGO calcium response – cell-based, HEK293 mu-opioid receptor line, counter-screen for TRPC4 allosteric potentiator project, confirmation (AID 449724;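 active = calcium signal rise more than 3 SD above the low-dose agonist control mean, in both duplicate plates and the primary screen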); conditions: HEK293 mu-opioid receptor cells, Fluo-4 calcium flux, at 10 µM, compound added before EC20 DAMGO stimulus; stronger effect = higher value

Measured: inhibition

Cc1cc([N+](=O)[O-])ccc1NCc1ccccc1
active: [5] 97% | [6] 44%
inactive: all other assays above

O=c1c2ccccc2nc(SCc2ccc([N+](=O)[O-])cc2)n1CCCO
active: [5] 90% | [6] 68% | [13] 19.5%
inactive: all other assays above

Cc1cccc(-n2ccnc2CN2CCC(CO)(Cc3ccccc3)CC2)c1
active: [5] 70%
inactive: all other assays above

COc1cc(CNC2CCCC2)c(Br)cc1OCc1ccccc1
active: [5] 87% | [13] 34.4%
inactive: all other assays above

Clc1ccc(COc2ccccc2CNCc2cccnc2)cc1
active: [5] 94% | [13] 27.8%
inactive: all other assays above

COc1ccc(CN2CCN(Cc3ccc(C(F)(F)F)cc3)CC2)c(OC)c1
active: [5] 95% | [6] 41% | [13] 23%
inactive: all other assays above

OCCNCc1cc(Br)ccc1OCc1ccc(Cl)cc1Cl
active: [5] 49% | [13] 24.9%
inactive: all other assays above

Fc1cccc(Nc2c3c(nc4ccccc24)CCC3)c1
active: [5] 96% | [13] 14.9%
inactive: all other assays above

COc1ccccc1CNCc1ccc(OC)c2ccccc12
active: [5] 96% | [13] 31%
inactive: all other assays above

Cn1c(-c2ccc(F)cc2)cnc1NCc1ccc(F)cc1
active: [5] 90% | [6] 68% | [13] 22.5%
inactive: all other assays above

COc1cc(CN(C)CC2CCCN(CCc3ccccc3F)C2)cc(Cl)c1OC (stereo not given)
active: [5] 93% | [13] 0.1%
inactive: all other assays above

CCOc1ccc2c(C)nc(NC3=NC(C)(C)C=C(C)N3)nc2c1
active: [5] 96% | [6] 37%
inactive: all other assays above

Fc1ccc(-n2cc(CNCCc3ccncc3)c(-c3ccccc3Cl)n2)cc1
inactive: all assays above

Cc1ccn2cc(CCNC(=O)c3ccc(Br)o3)nc2c1
active: [5] 89% | [13] 34.1%
inactive: all other assays above

Cc1c(N(C)S(=O)(=O)c2cc(C(=O)NCC3CCCO3)ccc2Cl)c(=O)n(-c2ccccc2)n1C (stereo not given)
active: [5] 84% | [6] 45%
inactive: all other assays above
